In PubChem BioAssay AID488969 (Vanderbilt High Throughput Screening Facility, 2010):
In all, about 110,000 compounds were measured (“z-score”: median about -0.1, highest 2% from about 2 on). For the sample, the highest values were picked, then their nearest neighbours and some compounds at random. The source made the active and inactive calls.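 How the source made its calls: active means z-score in the third read window above 3 or below -3; inactive means the rest.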

Each compound was assayed against Metabotropic glutamate receptor 8 (Rattus norvegicus) (UniProt P70579) (assay: mGluR8 Gi/Go-coupled signaling modulation – cell-based, rat, thallium flux, HTS, primary screen (AID 488969)). Conditions: HEK293 rat mGluR8, GIRK (G protein-gated inwardly rectifying potassium channel) thallium flux, FluoZin2; at 10 µM; stronger effect = higher value; submaximal glutamate (EC20) added with thallium.
Sequence of Metabotropic glutamate receptor 8 (Rattus norvegicus) (P70579 whole entry, looked up): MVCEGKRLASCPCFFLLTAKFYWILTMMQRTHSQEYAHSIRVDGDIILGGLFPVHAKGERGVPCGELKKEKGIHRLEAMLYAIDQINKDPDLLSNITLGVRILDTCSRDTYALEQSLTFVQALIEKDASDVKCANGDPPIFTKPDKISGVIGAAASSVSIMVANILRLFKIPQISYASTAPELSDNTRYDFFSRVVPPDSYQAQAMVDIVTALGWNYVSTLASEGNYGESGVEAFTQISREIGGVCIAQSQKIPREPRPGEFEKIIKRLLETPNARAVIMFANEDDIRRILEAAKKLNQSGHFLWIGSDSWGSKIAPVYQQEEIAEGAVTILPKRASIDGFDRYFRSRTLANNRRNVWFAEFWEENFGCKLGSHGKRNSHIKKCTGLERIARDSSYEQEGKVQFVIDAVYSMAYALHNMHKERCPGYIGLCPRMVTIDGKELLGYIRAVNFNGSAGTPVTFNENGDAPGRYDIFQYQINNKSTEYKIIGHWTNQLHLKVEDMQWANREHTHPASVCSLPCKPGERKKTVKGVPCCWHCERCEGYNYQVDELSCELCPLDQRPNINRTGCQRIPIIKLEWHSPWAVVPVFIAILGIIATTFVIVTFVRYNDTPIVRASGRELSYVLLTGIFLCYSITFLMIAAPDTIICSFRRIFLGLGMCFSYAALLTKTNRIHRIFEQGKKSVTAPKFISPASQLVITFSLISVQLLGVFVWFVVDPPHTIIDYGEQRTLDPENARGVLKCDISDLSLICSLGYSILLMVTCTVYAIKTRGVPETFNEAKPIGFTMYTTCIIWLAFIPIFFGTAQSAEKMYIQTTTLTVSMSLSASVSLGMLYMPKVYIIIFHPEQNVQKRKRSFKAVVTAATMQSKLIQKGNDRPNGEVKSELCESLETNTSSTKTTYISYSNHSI

Row | SMILES | z-score
1 | CCOCCCNC(=O)CN1C(=O)CSc2cc(S(=O)(=O)N3CCCCCC3)ccc21 | -0.263
2 | CCOC(=O)c1c(NC(=O)CSc2nnc(CNc3ccc(Cl)cc3)o2)sc(C)c1C | -0.783
3 | O=C(NC(=S)Nc1ccccc1N1CCCC1)c1ccccc1[N+](=O)[O-] | 7.29 (active)
4 | CC(C)C(=O)Nc1nnc(-c2ccccc2)o1 | 0.162
5 | CCOC(=O)COc1ccc(S(=O)(=O)Nc2ccc(C)cc2)cc1 | -0.352
6 | CCOC(=O)CSc1n[nH]c(NC(=O)c2ccccc2)n1 | 0.788
7 | CC(C)Oc1cccc(C(=O)NC(=S)N2CCN(c3ccc(C(F)(F)F)cc3[N+](=O)[O-])CC2)c1 | 6.72 (active)
8 | CC1(C)Cc2ccccc2-c2nnc(-c3cccnc3)n21 | 0.241
9 | Cc1ccccc1-c1noc(-c2ccc(Cl)cc2)n1 | -0.0855
10 | Cc1c(C#N)c2ncn(Cc3ccccn3)c(=O)c2n1-c1ccccc1 | -0.89
11 | O=C(Nc1ccccc1)N1CCCc2ccccc21 | -0.0768
12 | Cc1cc(=O)n2cc(-c3ccccc3)nc2[nH]1 | -0.318
13 | O=C(Nc1ccccc1-c1nc2ccccc2s1)c1ccco1 | -0.0204
14 | CC(=O)c1nc(N2C(=O)CC(Cc3cc(C)cc(C)c3)C2=O)sc1C (stereo unspecified) | 2.19
15 | COc1ccccc1NC(=O)c1cc(S(=O)(=O)N2CCC3(CC2)OCCO3)ccc1F | -0.251
16 | N#CCCN(Cc1ccccc1)C(=S)NC(=O)c1ccccc1 | 2.39
17 | C[N+](C)(C)CCNC(=O)c1c(O)c2c([nH]c1=O)CCCC2 | 0.798
18 | Nc1ncnc2c1ncn2CCNCCc1ccccc1 | -0.981
19 | Nc1nnnn1/N=C/c1ccc(N2CCCCC2)c([N+](=O)[O-])c1 | 1.18
20 | Cc1ccc(SCCCn2cncn2)cc1 | -0.0811
21 | CCN(CC)C(=O)/C(=C\c1cccc([N+](=O)[O-])c1)NC(=O)c1ccco1 | -0.281
22 | COc1ccc(COC(=O)NNC(=O)c2ccccc2Cl)cc1 | 0.289
23 | C=CCNC(=O)NC(=O)CSc1nc2cc([N+](=O)[O-])ccc2n1-c1cccc(C(F)(F)F)c1 | 2.75
24 | CC(C)(C)NC(=O)COC(=O)c1ccccc1OCC(=O)Nc1ccc(Br)cc1 | -0.154

Row | SMILES | z-score
25 | Oc1[nH]c2ccccc2c1N=Nc1ccc(F)cc1 | -0.405
26 | CC(NS(=O)(=O)c1ccc(CCC(=O)N2CCN(C)CC2)cc1)c1ccccc1 (stereo unspecified) | -0.349
27 | N#Cc1cccc(NC(=O)c2ccccc2C(=O)O)c1 | -0.112
28 | Cc1sc2ncnc(NCc3ccco3)c2c1C | -0.47
29 | CCOC(=O)/C(=C/c1ccc(Cl)cc1)NC(=O)c1ccco1 | -0.468
30 | COc1ccc(N(C(=O)Cc2cccs2)C(C(=O)NC2CCCCC2)c2cccn2C)cc1 (stereo unspecified) | -0.0427
31 | Cc1scc(C(=O)N/N=C/c2ccc(OC(C)C)cc2)c1C | 0.164
32 | CN(CC(=O)Nc1ccc(F)c(F)c1F)C(=O)/C=C/c1ccc(Cl)cc1 | -0.265
33 | COc1ccccc1C(=O)NCc1ccccc1 | -0.524
34 | Cn1cc(CCC(=O)NCc2ccc3c(c2)OCO3)c2ccccc21 | 3.75 (active)
35 | O=C(CSc1ncccn1)Nc1ccc(N2CCOCC2)cc1 | -0.202
36 | Cc1cc(=O)c2ccccc2[nH]1 | 0.0595
37 | Cc1ccccc1NC(=O)COC(=O)/C=C/c1cn(-c2ccccc2)nc1-c1cccnc1 | -0.0968
38 | C/C(=N\NC(=O)COc1ccc(C)cc1C(C)C)c1ccc(-n2ccnc2)cc1 | 2.53
39 | CCCCOC(=O)c1ccc(NC(=O)c2cc(Cl)ccc2OC)cc1 | -0.0115
40 | O=C(Nc1ncc(Cl)cn1)c1cccs1 | 0.0318
41 | FC(F)Oc1ccccc1NC(=S)NCc1ccco1 | 0.0626
42 | CC(C)C(=O)Nc1cccc(NC(=O)c2cc3ccccc3o2)c1 | 7.7 (active)
43 | N#Cc1cc([N+](=O)[O-])cnc1Nc1ccccc1 | -0.521
44 | Cc1cc2ccccc2c(=O)n1CC(=O)NCC1COc2ccccc2O1 (stereo unspecified) | 0.0188
45 | CC1=NN(c2ccccc2)C(=O)C1C(=O)c1ccccc1 (stereo unspecified) | -0.168
46 | Cc1cc(C(=O)N=Nc2c(O)n(C(C)C)c3ccccc23)n[nH]1 | 0.232
47 | O=C1C2C(c3ccccc3)C=CC(c3ccccc3)C2C(=O)N1CCCO (stereo unspecified) | -0.894
48 | COc1ccc(C(=O)NC(=S)N2CCN(c3ccc([N+](=O)[O-])cc3)CC2)cc1 | 0.274

Row | SMILES | z-score
49 | O=C(NNC(=O)c1ccccc1-n1cccc1)c1ccc(Cl)cc1Cl | 0.632
50 | CC(Sc1ccccn1)C(=O)Nc1ccccc1 (stereo unspecified) | -0.408
51 | COc1ccccc1OCC(=O)Nc1oc(-c2ccccc2)c(-c2ccccc2)c1C#N | 2.87
52 | O=[N+]([O-])c1cccc(/C=C/c2nc(C=Nc3ccc4ccccc4c3)c(O)o2)c1 | -0.0456
53 | COc1cccc(C(=O)OCc2ccccc2C#N)c1O | -0.163
54 | CCCn1nc(CC(=O)OCC)c2ccccc2c1=O | 0.73
55 | CCOC(=O)c1c(-c2cccs2)csc1NC(=O)CNCCN1CCOCC1 | -0.205
56 | O=C(Nc1nsc(-c2ccccc2)n1)c1cccs1 | -0.31
57 | CC1CCc2nn(CC(=O)N3CCN(C(=O)c4ccco4)CC3)cc2C1 (stereo unspecified) | 3.92 (active)
58 | Cc1cccc(OCc2nnc(SCC(=O)N3CCc4ccccc43)n2C)c1 | 2.88
59 | CC(C)COC(=O)CNc1n[nH]c(=S)[nH]c1=O | 1.98
60 | COc1cc(CNC2CCCC2)cc(Cl)c1OCc1ccccc1Cl | 0.0424
61 | COc1ccc(N=C2SC(C(N)=O)CC(=O)N2CCc2ccc(OC)c(OC)c2)cc1 (stereo unspecified) | -0.154
62 | CCC(=O)NC(=S)Nc1ccc(NC(=O)COc2ccc(Cl)c(C)c2)cc1 | -0.0852
63 | Cc1c(C(=O)NCCc2ccc3c(c2)OCCO3)oc2ccccc12 | -0.63
64 | O=C(Nc1cnc2ccccn2c1=O)c1ccc(Cl)cc1 | -0.161
65 | CC1CCCN(C(=O)C2CCCN(S(=O)(=O)c3cccc4nsnc34)C2)C1 (stereo unspecified) | 0.195
66 | Cc1cccc(NC(=S)NC(=O)c2ccco2)n1 | 3.93 (active)
67 | COc1ccc(Cl)cc1NC(=O)CN(C)C1CCCCC1 | 0.225
68 | COC(=O)Sc1nc(N2CCOCC2)c2c(c1C#N)CC(C)(C)OC2 | -2.52
69 | CC(CC(=O)Nc1ccncc1)c1ccccc1 (stereo unspecified) | 0.044
70 | Cc1nc(NC(=S)NC(=O)c2cccs2)sc1C(=O)N(C)C | -0.329
71 | O=C(COC(=O)c1ccc([N+](=O)[O-])s1)Nc1ccccc1 | -0.0827
72 | CCOc1cc2c(cc1C(C)(C)C)NC(=O)CS2 | -0.538

Row | SMILES | z-score
73 | Cc1ccc(C(=O)NNC(=S)NC(=O)c2ccc(Cl)cc2Cl)cc1 | 2.02
74 | Cc1cc(Nc2ccc3c(c2)OCCO3)c2ccccc2n1 | 0.143
75 | CCCn1c(Nc2ccccc2)nc2ccccc21 | -0.0673
76 | CCOC(=O)C1=C(C)NC(C)=C(C(=O)OCC)C1C(=O)OCC(=O)N1c2ccccc2CC1C (stereo unspecified) | 2.55
77 | CC(C)CC(=O)N1CCN(S(=O)(=O)c2ccc3ccccc3c2)CC1 | -1.99
78 | CCCC(=O)NC(=S)Nc1cccc(NC(=O)c2ccc(Cl)cc2Cl)c1 | -0.0719
79 | COC(=O)c1ccc(C(=O)NC(=S)Nc2nc3c(s2)CCCC3)cc1 | 9.51 (active)
80 | COCCNC(=O)c1cc2ncc(Br)cn2n1 | 0.00586
81 | O=C(CN1C(=O)c2cccc3cccc1c23)Nc1ccc(S(=O)(=O)N2CCOCC2)cc1 | -0.376
82 | Cn1c(C23CC4CC(CC(C4)C2)C3)n[nH]c1=S | 0.216
83 | N#Cc1ccc(C(=O)Nc2cc(S(=O)(=O)Nc3ccc(Cl)cc3)ccc2N2CCCCC2)cc1 | -0.309
84 | CCOC(=O)CCCCC(=O)c1[nH]c(=O)[nH]c1CSCCO | 0.565
85 | COc1ccc(Br)cc1S(=O)(=O)N1CCCC1 | -0.0684
86 | COc1cc2[nH]c(=S)n(CCCN3CCOCC3)c(=O)c2cc1OC | 0.0597
87 | CN1CCN(/C=C2\SC(=S)NC2=O)CC1 | -0.54
88 | Cc1ccc(-c2noc(CCC(=O)NCCN3CCN(Cc4ccccc4)CC3)n2)cc1 | -0.696
89 | CC1CCN(CCCCOc2ccccc2Br)CC1 | -0.0355
90 | COc1cccc(C(=O)OC2CCCN(C)C2)c1 (stereo unspecified) | -0.125
91 | CCOC(=O)CSc1nnc(CNc2cccc(Cl)c2)n1-c1ccccc1 | 2.85
92 | CC(C)CC(NS(=O)(=O)c1ccc2c(c1)oc(=O)n2C)C(=O)NC1CCCc2ccccc21 (stereo unspecified) | 5.09 (active)
93 | CCC(=O)Nc1nnc(C)s1 | 0.946
94 | CCN(CC)c1ccc(C(=O)O)cc1 | -0.133
95 | O=C(N/N=C/c1ccc2c(c1)OCO2)C1COc2ccccc2O1 (stereo unspecified) | 0.435
96 | O=C(Nc1cc(C(F)(F)F)ccc1N1CCCCC1)c1cccc([N+](=O)[O-])c1 | -0.0811

Row | SMILES | z-score
97 | Fc1cc(F)c2nc(N3CCCCC3)sc2c1 | -0.14
98 | CCOC(=O)c1c(C)oc2ccc(O)c(CN3CCCCC3)c12 | 3.52 (active)
99 | CCc1ccccc1NC(=O)CSc1nc2c(c(-c3ccco3)c1C#N)CCCC2 | 0.16
100 | O=C(/C=C/c1ccccc1)NC(NC(=S)Nc1cccc(O)c1)C(Cl)(Cl)Cl (stereo unspecified) | 2.09
101 | Cc1nc2ccccc2c(=O)n1/N=C/c1ccccc1 | -0.0985
102 | COc1cccc(C(=O)N2CCN(S(=O)(=O)Cc3ccccc3)CC2)c1OC | 1.15
103 | Cc1ccc(C(=O)OCC(=O)N2CC(=O)Nc3ccccc32)s1 | 0.331
104 | O=C(CCN1C(=O)COc2ccccc21)NCCCN1CCc2ccccc2C1 | 7.6 (active)
105 | COC(=O)c1c(NC(=O)c2ccccc2N(C)S(=O)(=O)c2ccccc2)sc2c1CCCC2 | -0.215
106 | Cc1nn(C(=O)c2nn(C)cc2Cl)c(C)c1Br | 0.0765
107 | O=C(O)CN1C(=O)C2(OCCCO2)c2ccccc21 | 0.0511
108 | Cc1csc(NC(=O)CSc2ncc(-c3ccccc3)[nH]2)n1 | 0.148
109 | Cc1cc(C(=O)COc2nncc3ccccc23)c(C)n1C | 0.0547
110 | CCCc1nn(C)c2c(=O)[nH]c(-c3ccccc3OCC)nc12 | -0.237
111 | O=C(O)CN=C(NS(=O)(=O)c1ccc(Cl)cc1)c1ccccc1 | 0.274
112 | COc1ccccc1C(OC(=O)c1ccco1)C(=O)NC(C)(C)C (stereo unspecified) | -0.346
113 | S=c1[nH]nc(-c2ccc3ccccc3n2)n1-c1ccc(Cl)cc1 | 0.934
114 | CC12CCC(C(=O)N(CSC(=S)N/N=C\c3ccccc3O)C1=O)C2(C)C (stereo unspecified) | 5.76 (active)
115 | COc1ccc(NC(=S)NCCc2ccc(Cl)cc2)c(OC)c1 | 0.319
116 | Cc1sc2ncnc(N3CCOCC3)c2c1C | -0.134
